# CaV13 FRET inh: Disruptors of the CACNA1D IQ motif to Ca2+-dependent inactivation inhibitor domain association, primary screening, Förster resonance energy transfer in intact living …. HEK cells, CFP/YFP FRET ICDI-IQ, plate reader, 10 min; percent FRET-ratio fall versus neutral wells. inhibition, % at 12.3 µM. hit rate 0.098% among 340,000;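 active = mean replicate inhibition of at least 30% and at least 1% of replicates passing that level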
# Exocytosis inh: blocks lytic granule exocytosis; inhibition, % at 10 µM; hit rate 0.66% among 360,000; AID 651702; TALL-104 LAMP-1 surface exposure, flow cytometry; cells stimulated with thapsigargin and PMA;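 active = inhibition above about 55%, limit read from the data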
# VLA-4 inh: inhibition in a human VLA-4 binding assay; P13612; VLA-4 expressing cells, ligand binding flow cytometry; inhibition, % (about 7 µM as worked out from the volumes in the protocol); hit rate 0.2% among 330,000; in the data active = inhibition above about 50%
# ABCB6 inh 2: human ABCB6 transporter inhibition | hit rate 0.19% among 360,000 | AID 602162 | fluorescence ratio to DMSO, % at 10 µM | Q9NP58 | K562-ABCB6 porphyrin accumulation, flow cytometry, 1 h; hits give low values;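 active = fluorescence ratio to DMSO below 75%, the collection mean minus 3 SD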;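 note: signal is porphyrin accumulated inside mitochondria; lower ratio means ABCB6 inhibition with less porphyrin fluorescence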
# Target sequence (Q9NP58 whole entry, looked up): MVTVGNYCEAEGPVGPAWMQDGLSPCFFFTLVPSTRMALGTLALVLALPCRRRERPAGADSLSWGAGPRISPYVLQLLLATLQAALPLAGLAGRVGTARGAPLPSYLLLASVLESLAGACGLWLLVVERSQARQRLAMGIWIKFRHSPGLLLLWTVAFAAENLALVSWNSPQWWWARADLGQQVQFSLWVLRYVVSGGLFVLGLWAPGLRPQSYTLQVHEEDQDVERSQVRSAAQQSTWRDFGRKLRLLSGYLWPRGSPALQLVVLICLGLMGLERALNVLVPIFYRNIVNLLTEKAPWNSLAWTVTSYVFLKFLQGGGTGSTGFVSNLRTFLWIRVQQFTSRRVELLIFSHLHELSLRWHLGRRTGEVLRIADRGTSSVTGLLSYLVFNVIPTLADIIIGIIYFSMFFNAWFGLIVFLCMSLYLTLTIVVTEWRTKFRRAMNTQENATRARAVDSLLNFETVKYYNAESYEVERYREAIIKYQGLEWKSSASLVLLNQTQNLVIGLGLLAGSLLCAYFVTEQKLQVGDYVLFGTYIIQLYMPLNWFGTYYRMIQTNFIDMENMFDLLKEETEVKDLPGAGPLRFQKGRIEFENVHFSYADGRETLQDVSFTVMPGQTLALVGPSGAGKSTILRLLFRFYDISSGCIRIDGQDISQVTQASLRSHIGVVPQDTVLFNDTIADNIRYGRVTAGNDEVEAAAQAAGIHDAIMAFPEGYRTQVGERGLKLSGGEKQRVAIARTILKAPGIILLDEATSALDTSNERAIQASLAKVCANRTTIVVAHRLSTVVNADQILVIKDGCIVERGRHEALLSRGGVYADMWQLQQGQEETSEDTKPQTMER
# ABCB6 blocker 1: human ABCB6 transporter inhibition | shares compounds with ABCB6 inh 2 | K562-ABCB6 porphyrin accumulation, flow cytometry, 1 h; hits give low values | ratio response (% of DMSO), % at 10 µM | 700 tested, under 10 active;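 active = repeat-averaged ratio response below 75% of DMSO, the collection mean minus 3 SD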;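 note: median porphyrin fluorescence at 575 nm with 488 nm excitation from mitochondria; lower ratio means less porphyrin signal so ABCB6 inhibition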
# Numbers stand for hits; – = inactive; · = not tested or not shown. The list is not random: actives were taken first. Their share in the collection is about 1.1%.
SMILES,CaV13 FRET inh,Exocytosis inh,VLA-4 inh,ABCB6 inh 2,ABCB6 blocker 1
Cc1cc(S(=O)(=O)NC2CCCCC2)ccc1OCC(=O)NCC1CCCO1 (stereo not given),–,–,–,73.0,–
CCN1C(=O)[C@H]2[C@H]3CN=C(SCc4ccc(C(=O)OC)cc4)N3[C@@](C)(C(=O)OC)[C@H]2C1=O,–,–,·,–,·
CCOC(=O)c1c(C)nc2sc(C(=O)Nc3ccccc3)c(N)c2c1-c1ccc(OC)cc1,·,–,–,–,·
CCCCCN(C(=O)CCC(=O)OC(C)C(=O)Nc1ccccc1C)c1c(N)n(CCCC)c(=O)[nH]c1=O (stereo not given),–,–,·,–,–
Cc1cc2c(cc1C)-n1nnnc1C(N1CCN(c3ncccc3C#N)CC1)C(=O)N2 (stereo not given),–,–,·,·,·
Cc1cccc(/C=C2\Sc3ccc(C(=O)N4CCC(C)CC4)cc3N(C)C2=O)c1,–,–,–,13.0,–
COC(=O)C1C(=O)C2=C(CC1C)NC(C)=C(C(=O)OC(C)C)C2c1ccc(OC)c(O)c1 (stereo not given),–,–,–,73,–
CCn1c(=N)n(CC(=O)c2ccc(Cl)c(Cl)c2)c2ccccc21,–,–,–,–,·
CCNC(=O)N(C)[C@H]1C[C@H]2c3[nH]c4c(-c5ccc6c(c5)OCO6)cccc4c3CCN2C(=O)[C@H]1[C@H](C)O,–,·,·,·,·
COC(=O)c1ccccc1NS(=O)(=O)c1ccc(F)cc1,–,–,–,–,·
Cn1c(CSc2ccccc2)c(C#N)c2ccccc21,–,–,–,67,–
CN(C)c1ccc(NC(=O)CSc2nnc(C3CCCCC3)n2N)cc1,–,–,–,12.0,–
O=C(CN1c2cccc3cccc(c23)S1(=O)=O)NCc1ccccc1Cl,–,–,·,74,–
CC(=O)OCC[C@H](NS(=O)(=O)OCC(Cl)(Cl)Cl)c1ccccc1,–,–,–,–,·
CCCC(=O)Nc1ccc2c(c1)Cc1ccccc1-2,–,–,–,73,–
Cc1ccccc1N1C(=O)[C@@H]2Cc3ccccc3CN2C1=O,–,–,–,68,–
COC(=O)[C@@H]1C[C@@]2(O)[C@H](O)[C@H](O)[C@H](O)C[C@H]2N1Cc1ccc(C(F)(F)F)cc1,–,–,–,72.0,–
CCOCCn1c(N2CCN(c3ccc(OC)cc3)CC2)nc2c1c(=O)[nH]c(=O)n2C,·,–,–,72.0,–
CCOc1ccc(NC(=O)c2ccc(CN3CCc4ccccc4C3)cc2)cc1,–,–,–,–,·
COc1ccc(-c2ccc(C(=O)NCc3ccncc3)c3occc23)c(C)c1,–,–,·,69.0,–
COc1ccc(C2/C=C\CC(NS(=O)(=O)c3ccc(C)cc3)CC(=O)N2Cc2ccccc2F)cc1 (stereo not given),·,–,·,–,·
CCOc1ccc(N(CC(=O)Nc2ccc(C)cc2)S(=O)(=O)c2c(C)[nH]c(=O)[nH]c2=O)cc1,–,–,–,–,·
COc1ccc(CN(CC(=O)NCC2CCCO2)C(=O)CCC(=O)Nc2cc(C)on2)cc1 (stereo not given),·,–,–,–,·
O=C(CCC(=O)N1CCCC1)Nc1nnc(C2CCCCC2)s1,–,–,–,–,·
CCOC(=O)C1(C(=O)OCC)CCN(S(=O)(=O)c2ccccc2)CC1,–,–,·,–,–
SMILES,CaV13 FRET inh,Exocytosis inh,VLA-4 inh,ABCB6 inh 2,ABCB6 blocker 1
Cc1cccc(/C=C2\Sc3ccc(C(=O)N4CCCCC4)cc3N(C)C2=O)c1,–,–,–,–,·
COC(C(=O)Nc1ccnn1C1CCN(C(=O)c2ccc(C=O)cc2)CC1)c1ccccc1 (stereo not given),–,–,–,–,·
COc1ccc(C(=O)NCc2ccccc2CN2CCCC2)cc1S(=O)(=O)Nc1ccc(C)cc1,–,–,–,–,·
Cc1c(C)c(C)c(S(=O)(=O)N2CCNCC2)c(C)c1C,–,–,–,–,·
COc1ccccc1-c1cc2nc(NCCOc3ccccc3)ccn2n1,–,–,·,61,–
Oc1ccccc1-c1nc(N2CCCC2)c2ccccc2n1,·,–,–,–,·
CC(C)C[C@@H](CSc1ccc(Br)cc1)N1CCN(CC(C)C)CCC1=O,–,–,·,–,·
COc1ccccc1CNc1nc(NCc2ccccc2OC)c2sccc2n1,–,–,·,–,·
Fc1ccc(CCNC(=S)Nc2ccc(F)cc2)cc1,–,–,–,–,·
CCOC(=O)C1=C(C)NC(C)=C(C(=O)OCC)C1C(=O)OCC(=O)N(C)Cc1ccccc1,–,–,–,74,–
Cc1cccc(NC(=O)CN2CCN(C(=O)c3c(C)nn(Cc4ccccc4)c3C)CC2)c1C,–,–,–,56.0,–
CCCCNS(=O)(=O)CCNCCc1ccccc1,–,–,·,–,·
COC(=O)C(Cc1ccccc1)NC(=O)CNS(=O)(=O)c1ccc(Br)cc1 (stereo not given),–,–,–,–,·
COc1ccc(-c2nnc(SCC(=O)N3CCc4ccccc4C3)o2)cc1,–,–,–,56,–
CCCN=Cc1sc2ccc(OCC)cc2c1O,–,–,–,74,–
Cc1cc(C=O)c(C)n1-c1ccc(NC2CCCC2)c([N+](=O)[O-])c1,–,–,–,–,·
O=c1oc2c3c4c(cc2s1)CCCN4CCC3,–,–,–,–,·
Cc1ccsc1CNC(=O)C1(C)CCN1C(C)C (stereo not given),–,–,·,71,–
CC(C)CN(C(=O)CCC(=O)OCC(=O)N(C)c1ccccc1)c1c(N)n(CC(C)C)c(=O)[nH]c1=O,–,–,–,–,–
O=C(NCc1ccco1)c1c2c(nc3ccccc13)CCC2,–,–,–,74.0,–
CCN(CC)C(=O)CSc1nc(O)c(Cc2ccccc2)c(=O)n1-c1ccccc1,–,–,–,57,–
COc1cccc(CNC(=O)[C@H]2CCCN2C(=O)[C@H]2CCCN2C(=O)c2ccc(F)cc2F)c1,–,·,·,·,·
CCOC(=O)c1ccc(S(=O)(=O)Nc2cc(C(C)(C)C)no2)cc1,–,–,–,66,–
C[C@H]1[C@@H](c2ccccc2)Oc2ccc(Cl)cc2S(=O)(=O)N1Cc1cccc(Cl)c1,–,·,·,·,·
O=C(CCl)Nc1cccc(Oc2ccccc2)c1,–,–,–,–,·
SMILES,CaV13 FRET inh,Exocytosis inh,VLA-4 inh,ABCB6 inh 2,ABCB6 blocker 1
COCCCNC(=O)c1ccc2c(c1)CCN2S(C)(=O)=O,–,–,–,69,–
O=C(c1cc2ccccc2oc1=O)N(Cc1cccc(Br)c1)C1CCS(=O)(=O)C1 (stereo not given),–,–,–,–,·
Cc1ccc(S(=O)(=O)N2CCN(C(=O)CN3CCOCC3)C2C(C)C)cc1 (stereo not given),–,–,–,59.0,–
CN(C)c1ccc(-c2ccnc3c2CC(C)(C(=O)Nc2ccc(F)c(Cl)c2)O3)cc1 (stereo not given),–,–,·,–,–
CCOc1ccccc1N(C)C(=O)c1sc2ncn(CC(=O)N3CCCCC3C)c(=O)c2c1C (stereo not given),–,–,–,–,–
COc1ccccc1-c1nnc(SC/C(O)=C(\C#N)c2nc3ccccc3[nH]2)n1C1CCCCC1,–,–,–,71,–
